Experimental data from PubChem BioAssay AID602248 (The Scripps Research Institute Molecular Screening Center, 2012).
The whole screen tested about 360,000 compounds, of which about 1,700 (0.47%) were called active. This excerpt belongs to a sample that is enriched for actives. Values without a mark were called inactive. Cut-off read from the data, not from the text of the source: active = activation above about 15%; inactive = the rest.

Assay: counter-screen for M1 agonists: effect in parental CHO-K1 cells (AID 602248);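 note: untransfected CHO-K1 host cells lacking M1 receptor as counterscreen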
Conditions: Fluo-8 calcium fluorescence, at 3 µM, hits give high values, scaled to maximal ATP response, vehicle zero

With `NC(=O)C1=C[C@H](c2csc3ccccc23)C[C@H](OCc2ccc(CO)cc2)O1` the activation was 15.6% (active).
For `CCC1(C)Cc2c(sc3nc(SC)[nH]c(=O)c23)CO1` (configuration not stated), the activation was 18.7% (active).
For `CCC(C(=O)Nc1ccc(C(C)C)cc1)c1ccccc1` (configuration not stated), the activation was 21.5% (active).
In the case of `CC(NC(=S)Nc1ccc(OC(F)F)cc1)c1ccc(F)cc1` (configuration not stated), the activation is reported as 18.2% (active).
With `Oc1ccccc1N1CCN(c2ncnc3sc(-c4ccccc4)cc23)CC1` the activation was 18.6% (active).
In the case of `NS(=O)(=O)c1ccc(NC(=O)COC(=O)c2c3c(nc4ccccc24)/C(=C\c2ccc4c(c2)OCO4)CCC3)cc1`, the activation is reported as 17.2% (active).
For `NC(=O)c1ccc(NC(=O)COC(=O)c2c3c(nc4ccccc24)/C(=C\c2ccc4c(c2)OCO4)CCC3)cc1`, the activation was 28.9% (active).
In the case of `CN(C(=O)CN(CCO)CC(=O)N(C)C(C)(C)Cc1ccccc1)C(C)(C)Cc1ccccc1`, the activation is reported as 30.2% (active).
In the case of `CCN(CC)CCCC(C)n1c2nc(=O)[nH]c(=O)c-2nc2cc(Cl)ccc21` (configuration not stated), the activation is reported as 150% (active).
For `O=C(NCCCN1CCN(c2ccc(F)cc2)CC1)Nc1ccc([N+](=O)[O-])cc1`, the activation was 15.1% (active).
In the case of `CCSCc1nc(N)nc(NCCc2ccccc2)n1`, the activation is reported as 15.5% (active).

Point of comparison: `CCOC(=O)[C@H]1[C@H]2COc3ccc(Cl)cc3[C@@H]2N2C(=O)c3cc(C)ccc3NC(=O)[C@@]12C`, activation -0.51%. Against it:
- O=C(NC1CC1)C1=C[C@H](c2c[nH]c3ccccc23)C[C@H](OCc2ccc(CO)cc2)O1 — higher, -0.26%
- NC(=O)C1=C[C@@H](c2csc3ccccc23)C[C@@H](OCc2ccc(CO)cc2)O1 — higher, 5.09%
- Cc1ccc(N)cc1-n1c(C)ccc1C — higher, 0.3%
- O=C(CSc1ccc(Cl)cc1)NC1CC1 — higher, -0.25%
- CCSc1nc2sc3c(c2c(=O)[nH]1)CC(C)(C)OC3 — higher, 0.45%
- CC/C(C)=N/Nc1nc2sc3c(c2c(=O)[nH]1)CC(C)(C)OC3 — higher, 0.65%
- COc1ccc(-n2ncc3c2CC(C)(C)CC3NC(=O)CCc2c(C)nn(C)c2C)cc1 (configuration not stated) — higher, 2.09%
- Cc1ccc(NC(=O)C(C)c2cccc(C(=O)c3ccccc3)c2)cc1 (configuration not stated) — higher, 3.5%
- CCCC(C)C(=O)Nc1ccc(NC(C)=O)cc1 (configuration not stated) — higher, -0.01%
- COc1ccc([C@H]2C[C@@H](n3cc(COC(=O)c4ccccc4)nn3)[C@H](O)CN2C(=O)c2cccs2)cc1 — higher, 4.74%
- O=C(NCCc1ccccn1)c1cc(C(=O)C2CCCCC2)c[nH]1 — higher, 0.74%
- CC(C)N(Cc1ccccc1)C(=S)Nc1ccc(OC(F)F)cc1 — higher, 3.54%
- CC/C(=N\NC(=S)NC(C)C)c1ccc(OC(F)F)cc1 — higher, 0.04%
- COC(=O)[C@]12CCCCC=C1N(CCC1=CCCCC1)C(=O)[C@H](CC(=O)N1CCSCC1)C2 — higher, 2.39%
- O=C(CC(=O)N/N=C\c1cccc(Cl)c1Cl)NCc1ccccc1 — higher, 6.61%
- CSc1sc(C)cc1C1C(C#N)=C(N)N(c2cccnc2)C2=C1C(=O)CCC2 (configuration not stated) — higher, 0.25%
- C=CC(=O)OCCOCCOCCOCCOC(=O)C=C — higher, 0.44%
- CCc1cc2c(N3CCN(c4nnc(CC)s4)CC3)ncnc2s1 — higher, 3.43%
- COc1ccccc1N1CCN(c2ncnc3sc(C)c(-c4ccccc4)c23)CC1 — higher, 0.5%
- COc1ccc(CSc2nnnn2-c2ccc(O)cc2)cc1F — higher, 7.29%
- COc1ccc2c(c1)[C@H]1[C@H](CO2)[C@H](c2ccccc2)[C@]2(C)C(=O)Nc3cc(F)c(F)cc3C(=O)N12 — higher, 0.27%
- CCN1C(=NCC(C)C)N[C@@H](CCc2ccccc2)[C@H](C(=O)NCC(C)C)[C@H]1C — higher, 0.45%
- O=S1(=O)CC(N2CCN(Cc3ccccc3F)CC2)CN1Cc1cn(Cc2ccccc2)nn1 (configuration not stated) — higher, 0.46%
- CCOC(=O)CC1=CC(=O)Nc2ccccc2N1 — higher, 0.86%
- NS(=O)(=O)c1ccc(NC(=O)COC(=O)CCc2c[nH]c3ccccc23)cc1 — higher, 2.12%
- O=C(COC(=O)c1ccc(Cl)nc1)NCc1ccc2c(c1)OCO2 — higher, 1.56%
- CC(=O)Nc1cccc(C(=O)OCC(=O)c2ccc3c(c2)OCO3)c1 — higher, 3.56%
- CC(NC(=S)Nc1ccc(S(N)(=O)=O)cc1)c1ccc2c(c1)OCO2 (configuration not stated) — higher, 0.36%
- Cc1ccc(NS(=O)(=O)c2cn(C)c(=O)n(C)c2=O)c(C)c1 — higher, 0.05%
- O=C(COC(=O)c1cncc(Br)c1)Nc1ccc(S(=O)(=O)N2CCOCC2)cc1 — higher, 0.85%
- CCOC(=O)N(Cc1ccccc1)C1CC1 — higher, 0.45%
- CN(CCO)C(=O)c1nc[nH]c1C(=O)N(C)Cc1ccccc1 — higher, 0.53%
- COc1ccc(CCNS(=O)(=O)c2ccc(Cl)s2)cc1OC — higher, 0.5%
- CCCn1c(=O)c2ccccc2n2c(SCC(=O)/C(C#N)=C(\C)N)nnc12 — higher, -0.17%
- CN(C)c1ccc(C(CNC(=O)c2ccc(F)cc2)c2c[nH]c3ccccc23)cc1 (configuration not stated) — higher, 0.33%
- COC(=O)c1nc2n(n1)C(c1ccc([N+](=O)[O-])cc1)C(C(=O)Nc1ccc(Cl)cc1)=C(C)N2 (configuration not stated) — higher, 0.7%
- CC(=O)c1c(C)[nH]c(C(=O)OCC(=O)Nc2c(C)n(C)n(-c3ccccc3)c2=O)c1C — higher, 0.66%
- O=C(c1ccc(=O)[nH]c1)N(Cc1ccco1)C1(C(=O)NC2CCCCC2)CCCCC1 — higher, 0.04%
- COc1ccc(OC)c(NC(=O)C2CCCN2S(=O)(=O)c2cccc3nsnc23)c1 (configuration not stated) — higher, 0.61%
- Nc1ccc2[nH]c(=S)sc2c1 — higher, 0.51%
- CN1CCN(CCNC(=O)Nc2ccc([N+](=O)[O-])cc2)CC1 — higher, 0.55%
- O=C(CCN1C(=O)COc2ccccc21)NCCCN1CCN(c2ccc(F)cc2)CC1 — higher, 0.21%
- CCn1nnnc1SCC(=O)Nc1ccc(N(C)C)cc1 — higher, 0.31%
- Cc1ccccc1Nc1nc(N)nc(CSc2ccccc2)n1 — higher, 0.45%
- Nc1nc(CSc2nnnn2-c2ccccc2)nc(Nc2ccccc2)n1 — higher, 1.93%
